Publication PMC7862700, “An all-to-all approach to the identification of sequence-specific readers for epigenetic DNA modifications on cytosine”

Assays:
Test in all cases: DAPPL (digital affinity profiling via proximity ligation, sequencing); 10 mM Tris-HCl pH 7.5, 50 mM NaCl, 1 mM DTT, 4% glycerol, room temperature, 30 min; GST-TFs on glutathione beads, 16-mer random dsDNA library, 0.1% formaldehyde crosslink after washing; high values mean tight binding
FLI1 = molecular target: T1, FLI1 (Homo sapiens, UniProt Q01543 1-452); details: protein: recombinant; tags: N-terminal GST; dsDNA, one strand shown
T1 sequence: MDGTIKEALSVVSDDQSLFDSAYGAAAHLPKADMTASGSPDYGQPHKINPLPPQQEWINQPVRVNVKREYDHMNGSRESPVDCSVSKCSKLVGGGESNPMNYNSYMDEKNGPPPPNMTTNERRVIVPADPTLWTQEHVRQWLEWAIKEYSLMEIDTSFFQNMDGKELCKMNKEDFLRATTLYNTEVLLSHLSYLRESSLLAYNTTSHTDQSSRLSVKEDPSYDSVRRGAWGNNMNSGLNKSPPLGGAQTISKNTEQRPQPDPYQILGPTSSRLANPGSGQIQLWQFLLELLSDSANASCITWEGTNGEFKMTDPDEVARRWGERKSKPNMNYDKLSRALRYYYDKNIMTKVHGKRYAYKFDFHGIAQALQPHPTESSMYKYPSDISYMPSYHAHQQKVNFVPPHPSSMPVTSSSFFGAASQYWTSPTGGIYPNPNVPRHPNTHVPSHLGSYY
Method in brief: (§1)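 GST fusions of human transcription factors were expressed in yeast and captured with glutathione beads. Once given DNA barcodes and pooled alongside a tag-only sample, they were incubated for 30 min at room temperature with 200 nmole of a random double-stranded 16-mer DNA library in Tris/NaCl/DTT/glycerol buffer, then washed, crosslinked (0.1% formaldehyde), proximity-ligated, PCR-amplified and sequenced on an Illumina NextSeq500. The binding signal of each hexamer is its read frequency for a factor divided by its frequency for the tag-only sample.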

ELK1 = molecular target: T2, ELK1 (Homo sapiens, UniProt P19419 1-428); details: protein: recombinant; tags: N-terminal GST; dsDNA, one strand shown
T2 sequence: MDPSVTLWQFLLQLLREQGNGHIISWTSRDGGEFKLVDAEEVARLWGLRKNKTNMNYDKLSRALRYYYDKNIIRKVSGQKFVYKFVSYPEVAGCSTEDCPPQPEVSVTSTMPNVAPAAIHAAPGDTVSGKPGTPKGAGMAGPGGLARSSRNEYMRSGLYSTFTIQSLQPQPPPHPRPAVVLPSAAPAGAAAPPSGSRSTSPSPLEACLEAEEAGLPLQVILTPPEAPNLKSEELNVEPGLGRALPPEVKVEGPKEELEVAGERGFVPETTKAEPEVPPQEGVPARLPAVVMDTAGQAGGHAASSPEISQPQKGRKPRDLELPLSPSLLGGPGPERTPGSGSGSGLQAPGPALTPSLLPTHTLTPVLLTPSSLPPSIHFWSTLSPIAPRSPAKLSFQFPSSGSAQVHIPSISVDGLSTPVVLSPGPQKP
Method in brief: as §1

GABPA = molecular target: T3, GABPA (Homo sapiens, UniProt Q06546 1-454); details: protein: recombinant; tags: N-terminal GST; dsDNA, one strand shown
T3 sequence: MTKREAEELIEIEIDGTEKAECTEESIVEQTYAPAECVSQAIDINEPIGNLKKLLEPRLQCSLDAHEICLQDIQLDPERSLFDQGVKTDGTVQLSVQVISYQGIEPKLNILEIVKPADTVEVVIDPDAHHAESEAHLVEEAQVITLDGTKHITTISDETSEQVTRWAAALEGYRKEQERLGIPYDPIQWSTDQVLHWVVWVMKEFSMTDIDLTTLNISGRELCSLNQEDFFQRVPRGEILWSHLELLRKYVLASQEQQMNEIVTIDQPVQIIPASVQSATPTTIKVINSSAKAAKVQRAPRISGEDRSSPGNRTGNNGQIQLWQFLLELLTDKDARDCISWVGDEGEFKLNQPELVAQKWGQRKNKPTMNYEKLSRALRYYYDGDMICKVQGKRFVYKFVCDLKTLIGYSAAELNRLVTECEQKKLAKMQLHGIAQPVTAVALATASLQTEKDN
Method in brief: as §1

ERG = molecular target: T4, ERG (Homo sapiens, UniProt P11308 1-479); details: protein: recombinant; tags: N-terminal GST; dsDNA, one strand shown
T4 sequence: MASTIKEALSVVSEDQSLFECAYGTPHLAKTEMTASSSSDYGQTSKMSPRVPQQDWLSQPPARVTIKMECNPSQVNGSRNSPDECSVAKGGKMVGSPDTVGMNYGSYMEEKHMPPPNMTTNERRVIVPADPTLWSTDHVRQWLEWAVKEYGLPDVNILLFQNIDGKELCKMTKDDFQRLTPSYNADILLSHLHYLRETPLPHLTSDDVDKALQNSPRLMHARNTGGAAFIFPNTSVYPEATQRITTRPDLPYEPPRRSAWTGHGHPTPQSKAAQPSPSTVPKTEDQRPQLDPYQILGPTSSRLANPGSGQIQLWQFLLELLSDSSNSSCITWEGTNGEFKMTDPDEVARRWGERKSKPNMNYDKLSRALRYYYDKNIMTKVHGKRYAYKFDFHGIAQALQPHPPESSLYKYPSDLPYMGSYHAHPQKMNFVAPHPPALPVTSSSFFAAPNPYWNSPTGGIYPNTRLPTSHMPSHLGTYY
Method in brief: as §1

ELF1 = ELF1 (Homo sapiens, UniProt P32519 1-619); details: protein: recombinant; tags: N-terminal GST; dsDNA, one strand shown
Method in brief: as §1

EHF = molecular target: T5, EHF (Homo sapiens, UniProt Q9NZC4 1-300); details: protein: recombinant; tags: N-terminal GST; dsDNA, one strand shown
T5 sequence: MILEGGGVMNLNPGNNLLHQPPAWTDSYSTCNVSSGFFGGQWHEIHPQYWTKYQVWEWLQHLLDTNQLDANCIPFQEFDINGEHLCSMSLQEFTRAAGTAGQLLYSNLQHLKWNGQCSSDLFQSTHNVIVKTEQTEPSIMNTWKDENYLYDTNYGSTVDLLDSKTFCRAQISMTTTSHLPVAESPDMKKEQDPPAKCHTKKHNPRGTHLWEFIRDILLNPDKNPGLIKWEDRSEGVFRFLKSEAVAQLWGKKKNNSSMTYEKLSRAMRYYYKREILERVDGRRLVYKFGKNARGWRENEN
Method in brief: as §1

SPI1 = SPI1 (Homo sapiens, UniProt P17947 1-270); details: protein: recombinant; tags: N-terminal GST; dsDNA, one strand shown
Method in brief: as §1

SPIB = SPIB (Homo sapiens, UniProt Q01892 1-262); details: protein: recombinant; tags: N-terminal GST; dsDNA, one strand shown
Method in brief: as §1

ELK3 = molecular target: T6, ELK3 (Homo sapiens, UniProt P41970 1-407); details: protein: recombinant; tags: N-terminal GST; dsDNA, one strand shown
T6 sequence: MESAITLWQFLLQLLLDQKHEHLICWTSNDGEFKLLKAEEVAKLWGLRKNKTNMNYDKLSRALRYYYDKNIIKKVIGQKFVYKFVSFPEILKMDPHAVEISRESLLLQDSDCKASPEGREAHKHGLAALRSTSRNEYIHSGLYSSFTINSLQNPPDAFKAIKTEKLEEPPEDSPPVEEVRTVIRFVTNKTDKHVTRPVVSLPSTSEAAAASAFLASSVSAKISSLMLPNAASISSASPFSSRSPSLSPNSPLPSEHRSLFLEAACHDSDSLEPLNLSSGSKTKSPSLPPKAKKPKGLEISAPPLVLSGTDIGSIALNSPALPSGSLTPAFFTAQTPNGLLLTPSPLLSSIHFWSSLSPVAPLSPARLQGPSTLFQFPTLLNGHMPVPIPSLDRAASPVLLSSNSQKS
Method in brief: as §1

FEV = molecular target: T7, FEV (Homo sapiens, UniProt Q99581 1-238); details: protein: recombinant; tags: N-terminal GST; dsDNA, one strand shown
T7 sequence: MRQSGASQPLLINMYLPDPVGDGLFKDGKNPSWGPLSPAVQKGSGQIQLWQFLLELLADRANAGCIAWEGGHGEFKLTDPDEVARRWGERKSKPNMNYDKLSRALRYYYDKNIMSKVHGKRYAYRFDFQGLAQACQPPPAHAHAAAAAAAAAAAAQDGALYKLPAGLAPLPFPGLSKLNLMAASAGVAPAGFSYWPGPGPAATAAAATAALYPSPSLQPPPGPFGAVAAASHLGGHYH
Method in brief: as §1

ETV5 = ETV5 (Homo sapiens, UniProt P41161 1-510); details: protein: recombinant; tags: N-terminal GST; dsDNA, one strand shown
Method in brief: as §1

HSF1 = HSF1 (Homo sapiens, UniProt Q00613 1-529); details: protein: recombinant; tags: N-terminal GST; chain copies: 3; dsDNA, one strand shown
Method in brief: as §1

SPIC = molecular target: T8, SPIC (Homo sapiens, UniProt Q8N5J4 1-248); details: protein: recombinant; tags: N-terminal GST; dsDNA, one strand shown
T8 sequence: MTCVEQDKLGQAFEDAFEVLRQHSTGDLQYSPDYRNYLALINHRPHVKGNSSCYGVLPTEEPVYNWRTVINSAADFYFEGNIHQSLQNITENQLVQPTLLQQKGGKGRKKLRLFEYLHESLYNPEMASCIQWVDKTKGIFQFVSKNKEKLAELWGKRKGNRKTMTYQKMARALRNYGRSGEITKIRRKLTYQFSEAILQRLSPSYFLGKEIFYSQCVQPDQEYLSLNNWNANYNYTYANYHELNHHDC
Method in brief: as §1

ELF4 = ELF4 (Homo sapiens, UniProt Q99607 1-663); details: protein: recombinant; tags: N-terminal GST; dsDNA, one strand shown
Method in brief: as §1

ELK4 = molecular target: T9, ELK4 (Homo sapiens, UniProt P28324-2 1-405); details: protein: recombinant; tags: N-terminal GST; dsDNA, one strand shown
T9 sequence: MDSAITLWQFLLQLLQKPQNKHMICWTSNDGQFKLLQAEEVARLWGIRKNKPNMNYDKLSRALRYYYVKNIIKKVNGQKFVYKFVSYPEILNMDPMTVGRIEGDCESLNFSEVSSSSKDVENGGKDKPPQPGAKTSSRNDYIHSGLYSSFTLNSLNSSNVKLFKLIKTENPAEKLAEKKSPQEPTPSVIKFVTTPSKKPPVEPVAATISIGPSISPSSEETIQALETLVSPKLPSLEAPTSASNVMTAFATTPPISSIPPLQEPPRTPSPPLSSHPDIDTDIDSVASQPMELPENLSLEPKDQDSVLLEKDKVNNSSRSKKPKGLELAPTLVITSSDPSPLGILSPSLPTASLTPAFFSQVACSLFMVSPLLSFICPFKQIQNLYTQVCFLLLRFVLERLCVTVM
Method in brief: as §1

ETV2 = molecular target: T10, ETV2 (Homo sapiens, UniProt O00321 1-342); details: protein: recombinant; tags: N-terminal GST; dsDNA, one strand shown
T10 sequence: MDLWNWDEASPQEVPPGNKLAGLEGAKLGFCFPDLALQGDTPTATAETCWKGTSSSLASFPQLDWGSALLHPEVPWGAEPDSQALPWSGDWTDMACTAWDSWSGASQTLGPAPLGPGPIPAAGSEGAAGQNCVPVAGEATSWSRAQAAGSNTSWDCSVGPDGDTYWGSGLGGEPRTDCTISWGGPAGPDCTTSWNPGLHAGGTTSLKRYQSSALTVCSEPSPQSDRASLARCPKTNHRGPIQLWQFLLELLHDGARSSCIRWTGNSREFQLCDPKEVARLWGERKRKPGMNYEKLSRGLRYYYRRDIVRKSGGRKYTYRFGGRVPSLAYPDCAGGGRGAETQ
Method in brief: as §1

ELF3 = molecular target: T11, ELF3 (Homo sapiens, UniProt P78545 1-371); details: protein: recombinant; tags: N-terminal GST; dsDNA, one strand shown
T11 sequence: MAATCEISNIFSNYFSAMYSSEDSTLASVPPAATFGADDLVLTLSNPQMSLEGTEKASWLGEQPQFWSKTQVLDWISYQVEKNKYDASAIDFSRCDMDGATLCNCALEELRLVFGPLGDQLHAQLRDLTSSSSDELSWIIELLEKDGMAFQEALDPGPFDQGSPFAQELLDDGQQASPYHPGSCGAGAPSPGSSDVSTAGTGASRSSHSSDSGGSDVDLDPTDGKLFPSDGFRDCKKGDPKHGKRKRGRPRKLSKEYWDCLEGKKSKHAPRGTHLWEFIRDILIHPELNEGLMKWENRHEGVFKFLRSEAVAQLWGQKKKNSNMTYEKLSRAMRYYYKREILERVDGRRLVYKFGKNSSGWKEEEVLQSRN
Method in brief: as §1

ETV1 = ETV1 (Homo sapiens, UniProt P50549 1-477); details: protein: recombinant; tags: N-terminal GST; dsDNA, one strand shown
Method in brief: as §1

Chain of ETV5 (P41161 whole entry): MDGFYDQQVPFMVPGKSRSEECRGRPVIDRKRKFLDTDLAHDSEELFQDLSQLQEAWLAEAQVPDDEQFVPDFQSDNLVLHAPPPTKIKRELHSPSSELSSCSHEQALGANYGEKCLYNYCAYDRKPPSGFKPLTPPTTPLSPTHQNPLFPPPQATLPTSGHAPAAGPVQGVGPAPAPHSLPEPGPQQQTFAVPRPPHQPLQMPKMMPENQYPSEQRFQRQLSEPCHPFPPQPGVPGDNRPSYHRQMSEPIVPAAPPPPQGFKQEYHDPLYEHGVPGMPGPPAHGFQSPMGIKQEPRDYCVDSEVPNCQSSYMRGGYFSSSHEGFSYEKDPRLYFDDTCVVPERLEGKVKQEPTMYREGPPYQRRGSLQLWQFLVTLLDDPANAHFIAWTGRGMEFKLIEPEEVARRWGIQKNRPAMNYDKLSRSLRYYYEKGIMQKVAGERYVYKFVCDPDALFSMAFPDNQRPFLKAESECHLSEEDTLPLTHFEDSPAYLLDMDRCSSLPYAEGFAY
Chain of HSF1 (Q00613 whole entry): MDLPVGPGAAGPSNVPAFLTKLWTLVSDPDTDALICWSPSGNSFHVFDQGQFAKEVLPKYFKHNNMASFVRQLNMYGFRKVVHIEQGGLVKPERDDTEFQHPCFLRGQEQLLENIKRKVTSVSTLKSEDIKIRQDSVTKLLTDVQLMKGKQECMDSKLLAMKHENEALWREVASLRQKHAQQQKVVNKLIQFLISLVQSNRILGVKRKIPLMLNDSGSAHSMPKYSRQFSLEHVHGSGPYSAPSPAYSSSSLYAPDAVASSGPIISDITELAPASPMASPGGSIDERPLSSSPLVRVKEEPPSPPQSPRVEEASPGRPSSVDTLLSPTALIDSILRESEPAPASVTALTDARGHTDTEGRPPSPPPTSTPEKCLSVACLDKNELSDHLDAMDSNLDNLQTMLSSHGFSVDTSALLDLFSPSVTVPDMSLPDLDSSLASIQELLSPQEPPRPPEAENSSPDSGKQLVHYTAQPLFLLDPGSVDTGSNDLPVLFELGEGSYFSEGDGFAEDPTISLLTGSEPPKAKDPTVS
Chain of ELF1 (P32519 whole entry): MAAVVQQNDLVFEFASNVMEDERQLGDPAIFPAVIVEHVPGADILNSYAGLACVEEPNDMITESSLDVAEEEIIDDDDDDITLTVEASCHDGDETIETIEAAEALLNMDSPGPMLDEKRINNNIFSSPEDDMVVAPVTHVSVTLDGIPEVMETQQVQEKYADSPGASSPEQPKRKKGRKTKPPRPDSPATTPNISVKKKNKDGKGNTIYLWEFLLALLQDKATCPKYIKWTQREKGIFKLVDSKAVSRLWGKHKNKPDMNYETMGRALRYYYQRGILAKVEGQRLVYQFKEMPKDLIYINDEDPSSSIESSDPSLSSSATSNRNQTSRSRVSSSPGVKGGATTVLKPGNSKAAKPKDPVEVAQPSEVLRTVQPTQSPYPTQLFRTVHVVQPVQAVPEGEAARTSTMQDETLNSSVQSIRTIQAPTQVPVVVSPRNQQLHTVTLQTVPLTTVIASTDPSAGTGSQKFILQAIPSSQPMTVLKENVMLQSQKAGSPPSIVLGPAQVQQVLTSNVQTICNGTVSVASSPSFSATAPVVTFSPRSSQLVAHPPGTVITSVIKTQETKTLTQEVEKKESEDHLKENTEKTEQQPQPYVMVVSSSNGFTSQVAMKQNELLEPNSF
Chain of SPIB (Q01892 whole entry): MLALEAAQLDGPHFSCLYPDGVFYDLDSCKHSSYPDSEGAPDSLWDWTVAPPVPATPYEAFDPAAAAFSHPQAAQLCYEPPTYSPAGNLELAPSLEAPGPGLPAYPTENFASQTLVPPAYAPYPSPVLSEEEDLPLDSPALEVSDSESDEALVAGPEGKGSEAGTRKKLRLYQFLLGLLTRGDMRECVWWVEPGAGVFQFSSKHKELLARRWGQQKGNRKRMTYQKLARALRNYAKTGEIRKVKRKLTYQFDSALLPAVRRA
Chain of ETV1 (P50549 whole entry): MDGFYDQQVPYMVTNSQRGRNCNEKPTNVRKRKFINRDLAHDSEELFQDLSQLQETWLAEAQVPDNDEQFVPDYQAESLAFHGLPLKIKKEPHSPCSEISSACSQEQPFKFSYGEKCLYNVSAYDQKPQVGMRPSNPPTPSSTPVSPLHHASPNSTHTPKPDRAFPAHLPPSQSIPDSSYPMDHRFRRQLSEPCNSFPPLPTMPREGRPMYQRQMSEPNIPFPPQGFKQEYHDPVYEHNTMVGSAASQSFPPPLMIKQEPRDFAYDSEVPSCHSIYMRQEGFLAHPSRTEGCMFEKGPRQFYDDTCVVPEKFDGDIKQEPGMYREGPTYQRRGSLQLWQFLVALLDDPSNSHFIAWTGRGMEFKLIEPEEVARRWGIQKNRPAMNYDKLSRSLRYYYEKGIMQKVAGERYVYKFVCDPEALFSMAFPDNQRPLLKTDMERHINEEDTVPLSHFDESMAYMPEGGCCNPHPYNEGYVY
Chain of ELF4 (Q99607 whole entry): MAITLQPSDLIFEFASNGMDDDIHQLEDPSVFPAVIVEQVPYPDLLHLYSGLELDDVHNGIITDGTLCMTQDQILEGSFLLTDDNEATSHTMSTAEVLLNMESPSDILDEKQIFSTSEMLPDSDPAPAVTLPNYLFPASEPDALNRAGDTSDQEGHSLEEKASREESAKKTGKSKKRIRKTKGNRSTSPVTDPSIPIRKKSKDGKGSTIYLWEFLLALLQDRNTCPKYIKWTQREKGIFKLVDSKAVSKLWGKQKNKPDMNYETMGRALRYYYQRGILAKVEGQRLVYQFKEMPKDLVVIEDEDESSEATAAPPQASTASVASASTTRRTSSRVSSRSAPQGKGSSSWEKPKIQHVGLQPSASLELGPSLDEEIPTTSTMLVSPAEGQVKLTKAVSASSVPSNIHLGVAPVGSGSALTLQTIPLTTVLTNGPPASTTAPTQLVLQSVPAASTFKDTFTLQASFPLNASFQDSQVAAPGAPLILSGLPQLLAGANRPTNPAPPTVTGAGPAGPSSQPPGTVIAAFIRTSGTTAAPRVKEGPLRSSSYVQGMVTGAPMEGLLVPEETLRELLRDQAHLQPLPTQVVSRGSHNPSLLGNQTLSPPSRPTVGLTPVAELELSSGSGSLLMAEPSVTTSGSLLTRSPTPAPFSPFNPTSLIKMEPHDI

GTAACT
binding signal (FLI1): 1.31 fold enrichment (6-mer frequency, TF over GST control) | binding signal (ELK1): 1.25 fold enrichment (6-mer frequency, TF over GST control) | binding signal (GABPA): 1.22 fold enrichment (6-mer frequency, TF over GST control) | binding signal (ERG): 1.25 fold enrichment (6-mer frequency, TF over GST control) | binding signal (ELF1): 1.22 fold enrichment (6-mer frequency, TF over GST control) | binding signal (EHF): 1.21 fold enrichment (6-mer frequency, TF over GST control) | binding signal (SPI1): 1.35 fold enrichment (6-mer frequency, TF over GST control) | binding signal (SPIB): 1.28 fold enrichment (6-mer frequency, TF over GST control) | binding signal (ELK3): 1.11 fold enrichment (6-mer frequency, TF over GST control) | binding signal (FEV): 1.18 fold enrichment (6-mer frequency, TF over GST control) | binding signal (ETV5): 1.21 fold enrichment (6-mer frequency, TF over GST control) | binding signal (HSF1): 1.02 fold enrichment (6-mer frequency, TF over GST control) | binding signal (SPIC): 1.37 fold enrichment (6-mer frequency, TF over GST control) | binding signal (ELF4): 1.27 fold enrichment (6-mer frequency, TF over GST control) | binding signal (ELK4): 1.26 fold enrichment (6-mer frequency, TF over GST control) | binding signal (ETV2): 1.2 fold enrichment (6-mer frequency, TF over GST control) | binding signal (ELF3): 1.16 fold enrichment (6-mer frequency, TF over GST control) | binding signal (ETV1): 1.16 fold enrichment (6-mer frequency, TF over GST control)
